In ChEMBL document CHEMBL1961873, “Compounds: GSK PKIS; Assays: Nanosyn kinase panel” (2012) one finds inhibition data, which are given here for seven compounds.

Experiment [1] addresses Fibroblast growth factor receptor 4 (Homo sapiens) (UniProt P22455). Particulars: at 1 µM.
Experiment [2] concerns the target Tyrosine-protein kinase Fgr (Homo sapiens) (UniProt P09769). The conditions noted are these: at 0.1 µM.
The target is the same in experiment [3]. The conditions noted are these: at 1 µM.
Experiment [4] addresses Vascular endothelial growth factor receptor 1 (Homo sapiens) (UniProt P17948). Particulars: at 0.1 µM.
Experiment [5] shares this target. Particulars: at 1 µM.
The target in experiment [6] is Receptor-type tyrosine-protein kinase FLT3 (Homo sapiens) (UniProt P36888). Particulars: at 0.1 µM.
Experiment [7] shares this target. Particulars: at 1 µM.
The test system of experiment [8] is T1, Receptor-type tyrosine-protein kinase FLT3 (Homo sapiens), P36888 [D835Y].
T1 sequence (whole entry): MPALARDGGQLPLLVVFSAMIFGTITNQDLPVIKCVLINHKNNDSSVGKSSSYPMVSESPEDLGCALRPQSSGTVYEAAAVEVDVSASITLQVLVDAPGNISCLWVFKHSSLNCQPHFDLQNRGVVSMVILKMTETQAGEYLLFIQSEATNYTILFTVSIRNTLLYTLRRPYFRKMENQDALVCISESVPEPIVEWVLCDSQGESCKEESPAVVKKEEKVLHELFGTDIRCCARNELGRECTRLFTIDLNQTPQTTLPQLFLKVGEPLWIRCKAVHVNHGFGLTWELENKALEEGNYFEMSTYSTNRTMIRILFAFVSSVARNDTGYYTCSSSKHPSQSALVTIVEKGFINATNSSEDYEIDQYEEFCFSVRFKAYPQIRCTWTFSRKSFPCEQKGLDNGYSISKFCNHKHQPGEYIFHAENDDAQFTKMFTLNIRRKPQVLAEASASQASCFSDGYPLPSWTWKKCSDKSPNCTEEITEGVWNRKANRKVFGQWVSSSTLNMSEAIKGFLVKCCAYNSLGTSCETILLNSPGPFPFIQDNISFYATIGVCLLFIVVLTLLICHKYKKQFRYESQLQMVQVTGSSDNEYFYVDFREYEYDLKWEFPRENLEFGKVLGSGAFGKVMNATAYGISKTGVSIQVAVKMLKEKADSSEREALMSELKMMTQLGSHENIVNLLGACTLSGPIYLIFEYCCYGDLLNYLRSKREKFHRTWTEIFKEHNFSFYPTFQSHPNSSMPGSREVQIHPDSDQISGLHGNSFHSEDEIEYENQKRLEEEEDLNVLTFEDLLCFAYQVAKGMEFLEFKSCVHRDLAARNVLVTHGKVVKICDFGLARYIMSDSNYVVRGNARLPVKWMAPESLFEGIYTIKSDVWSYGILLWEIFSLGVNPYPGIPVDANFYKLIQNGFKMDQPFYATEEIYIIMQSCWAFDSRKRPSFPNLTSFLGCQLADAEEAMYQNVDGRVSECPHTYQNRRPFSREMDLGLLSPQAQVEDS
Particulars: at 0.1 µM.

Experiment [9] has as its target Non-receptor tyrosine-protein kinase TYK2 (Homo sapiens) (UniProt P29597). Particulars: at 1 µM.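 Also: values are mean percent inhibition of TYK2 kinase.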
Experiment [10] concerns the target T2, Tyrosine-protein kinase receptor TYRO3 (Homo sapiens) (UniProt Q06418).
T2 sequence (whole entry): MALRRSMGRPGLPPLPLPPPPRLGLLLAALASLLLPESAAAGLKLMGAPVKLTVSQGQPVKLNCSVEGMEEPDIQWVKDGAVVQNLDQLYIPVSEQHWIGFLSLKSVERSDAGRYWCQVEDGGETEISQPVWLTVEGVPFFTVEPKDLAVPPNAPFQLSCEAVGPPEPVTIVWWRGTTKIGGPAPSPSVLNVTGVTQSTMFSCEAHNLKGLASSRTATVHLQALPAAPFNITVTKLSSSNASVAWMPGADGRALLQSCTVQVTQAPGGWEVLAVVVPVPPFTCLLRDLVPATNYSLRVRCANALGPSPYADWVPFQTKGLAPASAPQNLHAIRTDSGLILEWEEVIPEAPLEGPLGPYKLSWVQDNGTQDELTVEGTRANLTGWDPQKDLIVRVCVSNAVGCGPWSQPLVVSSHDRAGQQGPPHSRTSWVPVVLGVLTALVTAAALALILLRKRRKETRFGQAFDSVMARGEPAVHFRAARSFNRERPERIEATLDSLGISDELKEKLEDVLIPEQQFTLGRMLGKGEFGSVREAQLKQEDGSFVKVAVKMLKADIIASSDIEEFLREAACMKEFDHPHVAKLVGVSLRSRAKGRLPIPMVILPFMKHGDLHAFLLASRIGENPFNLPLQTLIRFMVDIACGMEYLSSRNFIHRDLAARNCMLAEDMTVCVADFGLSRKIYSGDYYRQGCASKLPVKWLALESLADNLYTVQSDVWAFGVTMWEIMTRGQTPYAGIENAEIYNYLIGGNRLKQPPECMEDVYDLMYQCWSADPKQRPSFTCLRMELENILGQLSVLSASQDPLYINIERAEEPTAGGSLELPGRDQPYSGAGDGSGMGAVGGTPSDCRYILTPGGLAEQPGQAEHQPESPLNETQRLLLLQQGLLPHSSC
The conditions noted are these: at 0.1 µM.

The target in experiment [11] is T2, Tyrosine-protein kinase receptor TYRO3 (Homo sapiens). Particulars: at 1 µM.
For experiment [12], the target named is Tyrosine-protein kinase Yes (Homo sapiens) (UniProt P07947). The conditions noted are these: at 0.1 µM.
For experiment [13] the target is unchanged. Particulars: at 1 µM.
Experiment [14] concerns the target T3, Tyrosine-protein kinase ZAP-70 (Homo sapiens) (UniProt P43403).
T3 sequence (whole entry): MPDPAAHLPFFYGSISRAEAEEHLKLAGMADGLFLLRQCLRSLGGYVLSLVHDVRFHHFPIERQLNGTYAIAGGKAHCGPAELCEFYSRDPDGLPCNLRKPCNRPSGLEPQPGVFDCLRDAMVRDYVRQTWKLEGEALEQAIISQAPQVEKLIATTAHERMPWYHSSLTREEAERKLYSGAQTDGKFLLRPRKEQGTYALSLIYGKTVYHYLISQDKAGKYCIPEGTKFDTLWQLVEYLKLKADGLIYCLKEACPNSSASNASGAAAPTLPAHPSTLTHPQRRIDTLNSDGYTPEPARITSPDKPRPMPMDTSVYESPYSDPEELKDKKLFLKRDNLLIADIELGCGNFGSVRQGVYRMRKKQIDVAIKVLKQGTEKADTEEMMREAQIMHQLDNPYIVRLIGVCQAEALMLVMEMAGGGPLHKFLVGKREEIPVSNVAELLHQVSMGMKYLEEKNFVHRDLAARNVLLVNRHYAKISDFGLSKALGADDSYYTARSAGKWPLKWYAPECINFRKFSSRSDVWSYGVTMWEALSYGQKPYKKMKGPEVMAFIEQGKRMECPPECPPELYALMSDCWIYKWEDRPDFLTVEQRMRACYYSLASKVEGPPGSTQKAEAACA
The conditions noted are these: at 0.1 µM.

In experiment [15] the target is T3, Tyrosine-protein kinase ZAP-70 (Homo sapiens). Particulars: at 1 µM.
Experiment [16] concerns the target Serine/threonine-protein kinase B-raf (Homo sapiens) (UniProt P15056). The conditions noted are these: at 0.1 µM.
Experiment [17] shares this target. Particulars: at 1 µM.
For experiment [18], the system named is Serine/threonine-protein kinase B-raf (Homo sapiens), P15056 [V600E]. Particulars: at 0.1 µM.
Chain of Serine/threonine-protein kinase B-raf (Homo sapiens), P15056 [V600E] (P15056 whole entry V600E): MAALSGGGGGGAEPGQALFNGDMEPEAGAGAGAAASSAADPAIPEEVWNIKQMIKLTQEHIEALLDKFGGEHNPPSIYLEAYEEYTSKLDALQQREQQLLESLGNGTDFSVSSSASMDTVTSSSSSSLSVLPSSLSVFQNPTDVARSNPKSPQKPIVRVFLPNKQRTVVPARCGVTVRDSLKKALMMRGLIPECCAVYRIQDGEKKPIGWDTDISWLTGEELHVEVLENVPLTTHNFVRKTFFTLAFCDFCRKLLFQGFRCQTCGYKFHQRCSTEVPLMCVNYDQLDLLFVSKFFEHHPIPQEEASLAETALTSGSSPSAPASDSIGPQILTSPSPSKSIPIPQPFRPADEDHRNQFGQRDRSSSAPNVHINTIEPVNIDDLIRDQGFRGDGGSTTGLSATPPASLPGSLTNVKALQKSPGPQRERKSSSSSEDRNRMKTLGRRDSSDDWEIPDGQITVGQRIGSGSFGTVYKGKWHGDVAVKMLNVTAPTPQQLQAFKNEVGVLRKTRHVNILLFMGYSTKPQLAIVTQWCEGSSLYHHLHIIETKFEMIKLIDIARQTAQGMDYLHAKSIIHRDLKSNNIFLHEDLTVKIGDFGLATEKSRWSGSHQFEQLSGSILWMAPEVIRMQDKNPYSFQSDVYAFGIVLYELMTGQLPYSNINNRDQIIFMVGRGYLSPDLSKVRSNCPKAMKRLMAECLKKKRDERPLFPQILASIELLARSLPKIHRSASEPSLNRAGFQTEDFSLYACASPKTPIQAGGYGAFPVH
Experiment [19] shares this test system. Particulars: at 1 µM.
Experiment [20] addresses RAF proto-oncogene serine/threonine-protein kinase (Homo sapiens) (UniProt P04049). Particulars: at 0.1 µM.

SMILES strings stand for the structures.

A word on the inhibition: it is the relative decrease from the control value, in per cent.

Chain of Serine/threonine-protein kinase B-raf (Homo sapiens) (P15056 whole entry): as the sequence (P15056 whole entry V600E) above, with E600V counted along it
Chain of RAF proto-oncogene serine/threonine-protein kinase (Homo sapiens) (P04049 whole entry): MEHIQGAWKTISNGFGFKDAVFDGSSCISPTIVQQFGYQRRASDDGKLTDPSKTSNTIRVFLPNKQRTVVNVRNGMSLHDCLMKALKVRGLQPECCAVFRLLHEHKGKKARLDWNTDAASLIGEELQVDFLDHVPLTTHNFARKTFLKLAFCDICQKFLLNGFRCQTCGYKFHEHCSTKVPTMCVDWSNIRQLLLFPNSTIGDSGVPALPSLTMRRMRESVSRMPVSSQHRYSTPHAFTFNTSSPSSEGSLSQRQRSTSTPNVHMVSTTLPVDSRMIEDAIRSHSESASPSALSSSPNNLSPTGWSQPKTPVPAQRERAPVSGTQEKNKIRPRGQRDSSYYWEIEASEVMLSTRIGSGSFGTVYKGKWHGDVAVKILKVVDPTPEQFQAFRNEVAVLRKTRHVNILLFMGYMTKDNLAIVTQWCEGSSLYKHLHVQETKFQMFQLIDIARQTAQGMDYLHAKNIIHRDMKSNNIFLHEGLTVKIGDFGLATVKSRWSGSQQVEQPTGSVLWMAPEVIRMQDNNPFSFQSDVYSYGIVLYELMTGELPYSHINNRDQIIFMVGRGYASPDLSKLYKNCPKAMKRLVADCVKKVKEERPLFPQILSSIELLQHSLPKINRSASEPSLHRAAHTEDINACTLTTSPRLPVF
Chain of Fibroblast growth factor receptor 4 (Homo sapiens) (P22455 22-802 limits assumed): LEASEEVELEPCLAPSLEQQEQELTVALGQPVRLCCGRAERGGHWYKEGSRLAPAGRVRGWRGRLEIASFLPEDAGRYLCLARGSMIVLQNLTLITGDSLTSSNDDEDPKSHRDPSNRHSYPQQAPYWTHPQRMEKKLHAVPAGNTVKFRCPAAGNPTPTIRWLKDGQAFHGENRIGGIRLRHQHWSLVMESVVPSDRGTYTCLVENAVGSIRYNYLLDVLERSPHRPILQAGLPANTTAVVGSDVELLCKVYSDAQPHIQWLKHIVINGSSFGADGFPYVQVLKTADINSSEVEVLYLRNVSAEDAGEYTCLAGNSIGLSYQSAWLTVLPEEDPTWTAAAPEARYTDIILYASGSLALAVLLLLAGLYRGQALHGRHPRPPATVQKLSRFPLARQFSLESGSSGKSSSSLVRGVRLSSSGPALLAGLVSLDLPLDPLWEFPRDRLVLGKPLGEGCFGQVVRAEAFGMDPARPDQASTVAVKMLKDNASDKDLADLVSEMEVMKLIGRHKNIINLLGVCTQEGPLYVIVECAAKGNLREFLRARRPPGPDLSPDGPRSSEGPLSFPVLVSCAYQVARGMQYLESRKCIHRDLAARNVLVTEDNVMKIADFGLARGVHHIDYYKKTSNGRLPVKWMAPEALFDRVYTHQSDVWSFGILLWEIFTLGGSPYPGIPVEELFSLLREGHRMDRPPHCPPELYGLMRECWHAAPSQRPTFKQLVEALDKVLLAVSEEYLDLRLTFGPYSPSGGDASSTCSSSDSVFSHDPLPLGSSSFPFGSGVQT
Chain of Non-receptor tyrosine-protein kinase TYK2 (Homo sapiens) (P29597 whole entry): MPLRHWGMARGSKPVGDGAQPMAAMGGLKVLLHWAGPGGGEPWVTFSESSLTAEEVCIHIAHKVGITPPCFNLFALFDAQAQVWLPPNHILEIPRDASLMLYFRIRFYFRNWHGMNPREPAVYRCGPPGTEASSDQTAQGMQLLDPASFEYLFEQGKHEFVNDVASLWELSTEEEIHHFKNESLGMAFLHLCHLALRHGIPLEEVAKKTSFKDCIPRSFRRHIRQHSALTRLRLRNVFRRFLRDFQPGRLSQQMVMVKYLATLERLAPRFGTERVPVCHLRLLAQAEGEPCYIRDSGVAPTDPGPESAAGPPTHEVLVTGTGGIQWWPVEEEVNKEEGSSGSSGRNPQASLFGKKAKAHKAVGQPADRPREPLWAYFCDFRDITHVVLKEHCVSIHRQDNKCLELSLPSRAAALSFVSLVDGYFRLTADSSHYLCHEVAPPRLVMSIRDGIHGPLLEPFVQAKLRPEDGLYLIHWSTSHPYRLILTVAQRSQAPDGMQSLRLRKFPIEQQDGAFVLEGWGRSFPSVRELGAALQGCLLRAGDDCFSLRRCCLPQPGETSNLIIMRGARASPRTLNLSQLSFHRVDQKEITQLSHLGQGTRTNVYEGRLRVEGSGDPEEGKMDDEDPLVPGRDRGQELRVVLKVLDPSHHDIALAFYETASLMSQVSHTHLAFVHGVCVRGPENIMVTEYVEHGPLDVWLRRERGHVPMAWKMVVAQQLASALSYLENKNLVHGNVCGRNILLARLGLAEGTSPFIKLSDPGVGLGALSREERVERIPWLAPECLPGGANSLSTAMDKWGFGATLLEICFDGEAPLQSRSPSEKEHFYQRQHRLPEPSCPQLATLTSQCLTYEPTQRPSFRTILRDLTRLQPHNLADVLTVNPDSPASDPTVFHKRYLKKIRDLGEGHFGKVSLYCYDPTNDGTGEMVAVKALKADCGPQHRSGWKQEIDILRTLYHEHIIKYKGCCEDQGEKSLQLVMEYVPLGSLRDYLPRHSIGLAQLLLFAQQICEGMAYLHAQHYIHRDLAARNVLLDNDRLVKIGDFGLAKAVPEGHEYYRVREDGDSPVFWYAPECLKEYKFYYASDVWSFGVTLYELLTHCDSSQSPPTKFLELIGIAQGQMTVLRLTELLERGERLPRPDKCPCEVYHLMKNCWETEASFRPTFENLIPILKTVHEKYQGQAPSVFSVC
Chain of Vascular endothelial growth factor receptor 1 (Homo sapiens) (P17948 whole entry): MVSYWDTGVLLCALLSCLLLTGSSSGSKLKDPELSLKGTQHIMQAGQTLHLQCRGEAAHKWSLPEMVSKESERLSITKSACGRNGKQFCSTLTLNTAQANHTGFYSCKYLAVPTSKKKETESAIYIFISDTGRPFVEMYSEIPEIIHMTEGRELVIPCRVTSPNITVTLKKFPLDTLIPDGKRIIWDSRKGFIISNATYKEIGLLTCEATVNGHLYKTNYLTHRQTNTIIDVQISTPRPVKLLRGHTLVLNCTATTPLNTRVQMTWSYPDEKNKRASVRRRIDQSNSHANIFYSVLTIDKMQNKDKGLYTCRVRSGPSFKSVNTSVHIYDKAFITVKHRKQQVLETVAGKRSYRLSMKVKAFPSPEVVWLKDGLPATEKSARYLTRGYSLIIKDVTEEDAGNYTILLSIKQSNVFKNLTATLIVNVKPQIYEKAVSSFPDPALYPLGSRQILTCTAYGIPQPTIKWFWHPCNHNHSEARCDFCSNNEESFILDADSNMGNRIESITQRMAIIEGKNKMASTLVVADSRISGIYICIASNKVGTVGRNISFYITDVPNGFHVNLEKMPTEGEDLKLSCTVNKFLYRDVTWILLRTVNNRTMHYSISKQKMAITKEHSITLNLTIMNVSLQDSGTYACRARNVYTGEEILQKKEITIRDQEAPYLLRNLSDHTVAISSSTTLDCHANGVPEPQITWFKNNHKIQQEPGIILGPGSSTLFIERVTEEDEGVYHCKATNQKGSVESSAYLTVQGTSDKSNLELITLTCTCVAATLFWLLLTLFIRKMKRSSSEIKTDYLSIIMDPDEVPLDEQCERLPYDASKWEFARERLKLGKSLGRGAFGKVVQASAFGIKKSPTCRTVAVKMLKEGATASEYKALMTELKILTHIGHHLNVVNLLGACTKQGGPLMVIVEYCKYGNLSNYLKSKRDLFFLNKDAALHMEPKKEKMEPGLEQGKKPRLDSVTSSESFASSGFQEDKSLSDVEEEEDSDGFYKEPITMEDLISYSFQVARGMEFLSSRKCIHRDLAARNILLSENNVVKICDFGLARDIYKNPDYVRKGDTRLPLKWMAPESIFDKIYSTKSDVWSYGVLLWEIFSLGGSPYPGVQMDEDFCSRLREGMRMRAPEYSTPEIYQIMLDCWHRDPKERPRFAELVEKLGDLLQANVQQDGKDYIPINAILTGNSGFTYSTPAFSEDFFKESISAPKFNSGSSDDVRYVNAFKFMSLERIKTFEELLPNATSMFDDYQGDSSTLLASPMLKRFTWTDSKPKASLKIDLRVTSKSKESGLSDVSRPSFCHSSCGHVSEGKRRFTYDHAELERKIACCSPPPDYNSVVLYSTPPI

On to `COC(=O)Nc1nc2cc(Oc3ccc(NC(=O)Nc4ccccc4)cc3)ccc2[nH]1`, for which the inhibition in [1] is -0.59%; in [2], 4.41%; in experiment [3], 3.18%; in [4] it was 16.5%; in [5], 22.1%; in experiment [6], 5.43%. Further, the inhibition was 14.2% in experiment [7]; -4.53% in experiment [8]; -1.49% in experiment [9]; 1.8% in experiment [10]; 4.81% in experiment [11]; 0.64% in experiment [12]. Also, the inhibition came out at 4.69% in [13]; 0.7% in experiment [14]; 1.28% in [15]; 4.74% in experiment [16]; 4.26% in [17]; 5.49% in experiment [18]. Further, the inhibition in [19] was 5%; in [20], -5.27%.

`COc1ccc2ncn(-c3cc(O[C@H](C)c4ccccc4C(F)(F)F)c(C(N)=O)s3)c2c1`: the inhibition in [1] was 3.29%; in [2], 0.34%; in [3], 1.98%; in [4], -2.14%; in [5], 1.15%; in [6], -1.48%. The inhibition in experiment [7] is 8.06%; in experiment [8] it was -1.49%; in [9], -1.84%; in [10], -0.34%; in experiment [11] it was 2.75%; in experiment [12], -2.36%. Further, the inhibition in experiment [13] is 1.07%; in experiment [14], 2.16%; in experiment [15], 2.62%; in experiment [16], -0.46%; in experiment [17], -2.23%; in [18], -1.03%. In addition, the results for the inhibition in experiment [19] and in experiment [20] were -0.82% and -0.27%, respectively.

Regarding `O=C1Nc2ccccc2/C1=C1\CCc2cc(O)ccc21`, the inhibition in experiment [1] is 3.99%; in [2], 2.44%; in experiment [3], 15.4%; in experiment [4] it was 12.7%; in experiment [5], 25.7%; in [6], 40.7%. Further, the inhibition in experiment [7] stood at 85.5%; in experiment [8], 27.1%; in [9], 6.88%; in [10], 4.69%; in experiment [11] it was 18.8%; in experiment [12], 3.94%. Moreover, the inhibition in [13] came to 13.6%; in [14] it was 3.48%; in [15], 7.74%; in experiment [16], 6.96%; in [17] it was 9.83%; in experiment [18], 8.49%. For the same compound, the inhibition in experiment [19] was 8.96%; in experiment [20] it was 0.39%.

For `FC(F)(F)CNc1nccc(-c2cnn3ncccc23)n1`, the inhibition in experiment [1] is -0.36%; in experiment [2], 2.09%; in [3], 3.01%; in [4], -0.04%; in [5], 0.56%; in experiment [6], 0.41%. Further, the inhibition is -1.47% in experiment [7]; -2.63% in experiment [8]; -2.6% in experiment [9]; 0.93% in [10]; 2.17% in experiment [11]; 1.28% in experiment [12]. In addition, the inhibition in experiment [13] turned out to be 1.55%; in [14] it was 0.71%; in experiment [15] it was 1.8%; in experiment [16] it was 4.03%; in [17], 3.85%; in experiment [18], 3.08%. Also, the inhibition in experiment [19] is 2.52%; in [20], -1.22%.

Take `Fc1ccc(Nc2nccc(-c3c(-c4ccc(C(F)(F)F)cc4)nn4ncccc34)n2)cc1F`: the inhibition in experiment [1] is 3.24%; in [2], -0.18%; in [3], 4.23%; in experiment [4], 1.95%; in experiment [5], 4.12%; in [6] it was 1.11%. For the same compound, the inhibition in [7] was 4.52%; in [8], 0.57%; in experiment [9], -3.25%; in [10], 3.71%; in experiment [11], 1.88%; in [12] it was -0.6%. Moreover, the inhibition worked out at 1.12% in experiment [13]; 2.29% in [14]; 2.38% in experiment [15]; 3.42% in [16]; 6.75% in experiment [17]; 3.45% in experiment [18]. Moreover, the inhibition in experiment [19] worked out at 6.03%; in experiment [20] it was 4.84%.

Consider `NS(=O)(=O)c1cccc(N/C=C2\C(=O)Nc3ccccc32)c1`, for which the inhibition in experiment [1] was 3.92%; in experiment [2], 5.5%; in [3], 13.8%; in [4], 7.92%; in experiment [5] it was 15.2%; in experiment [6], 5.75%. Further, the inhibition in [7] is 36.4%; in experiment [8], 1.52%; in experiment [9] it was -1.95%; in experiment [10], 3.33%; in experiment [11], 8.3%; in experiment [12] it was 4.04%. Also, the inhibition in experiment [13] was 9.49%; in [14], 1.68%; in experiment [15] it was 4.58%; in [16], 6.24%; in experiment [17], 7.76%; in experiment [18] it was 6.39%. In addition, the inhibition in experiment [19] is 7.82%; in experiment [20], -0.16%.

As for `CC1(C)CC(n2cnc(-c3ccc(F)cc3)c2-c2ccnc(N)n2)CC(C)(C)N1`, the inhibition in experiment [1] stood at 2.01%; in experiment [2], 0.26%; in experiment [3], 3.54%; in experiment [4], 1.16%; in experiment [5] it was 1.59%; in [6] it was 0.9%. For the same compound, the inhibition in experiment [7] is -0.24%; in experiment [8], 2.51%; in experiment [9] it was 0.03%; in experiment [10], 0.59%; in [11], 5.65%; in [12], 0.2%. In addition, the inhibition was 7.25% in experiment [13]; 0.52% in experiment [14]; 2.37% in [15]; 1.97% in experiment [16]; 1.13% in experiment [17]; 1.52% in [18]. Also, the inhibition in experiment [19] amounted to 0.8%; in [20] it was 6.47%.
